High-throughput results (PubChem BioAssay)
Shown are actives, neighbours in structure and some others; about 3.5% of the full set was active somewhere.
FBW7 act = human FBW7 E3 ligase activation, primary screen; Q969H0; AlphaScreen FBW7–phospho-cyclin E peptide binding, activator screen; normalized activity (activation), % at 26.1 µM; 650,000 tested, 0.13% active; in the data active = normalized activity above about 1.9%;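 also: purified mutant Fbw7 with reduced substrate affinity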
MITF primary = inhibitors of human MITF. O75030. AlphaScreen MITF homodimerization, bead proximity signal. inhibition, % at 2.6 µM. 650,000 tested, 0.91% active. AID 1259374; in the data active = inhibition above about 50%;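 also: 0% = vehicle wells with protein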
TEAD-YAP block = TEAD-YAP interaction inhibition; HEK-TIYL cells, TEAD-Gal4/YAP UAS-luciferase luminescence; inhibition, % at 9.12 µM; 640,000 tested, 1.4% active; AID 1259422; in the data active = inhibition above about 32%;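 also: 0% = median of test compound wells and 100% = reference inhibitor wells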
GPR151 ag = activates the human receptor GPR151; PathHunter beta-arrestin GPR151 cells, luminescence; Q8TDV0; activation, % at 11.2 µM; 650,000 tested, 1% active; AID 1508602; in the data active = activation above about 4.9%;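 also: 0% = median of compound wells and 100% = cells with positive control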
* marks the source's active call; other numbers are inactive results.

What do the screens show for `c1ccc2c(Nc3nc4ccccc4n4cnnc34)cccc2c1`?
FBW7 act: 0; MITF primary: 10; TEAD-YAP block: -2; GPR151 ag: 1

Results for c1cc(-c2cncc(N3CCOCC3)c2)nc(Nc2ccc(-c3cnn(CCN4CCOCC4)c3)cc2)n1 ?
FBW7 act: 1; MITF primary: 17; TEAD-YAP block: 96*; GPR151 ag: -1

Results for COc1ccc(OC)c(CN2C(=O)NC(=O)/C(=C\c3ccco3)C2=O)c1 ?
FBW7 act: -1; MITF primary: 57*; TEAD-YAP block: -1; GPR151 ag: 3

What do the screens show for `CCOC(=O)C1=C(C)NC(=O)NC1c1ccc(OCc2ccccc2)cc1` (stereo unspecified)?
FBW7 act: 0; MITF primary: 3; TEAD-YAP block: -17; GPR151 ag: -1

What do the screens show for `CCOC(=O)c1c(C)[nH]c(C(=O)C(C)Nc2ccccc2OCC)c1C` (stereo unspecified)?
FBW7 act: 0; MITF primary: 5; TEAD-YAP block: -3; GPR151 ag: 0

How did Cc1ncn(-c2ccc(Nc3nccc(-c4ccc(N5CCCC(O)C5)c(C#N)c4)n3)cc2)n1 (stereo unspecified) do in these assays?
FBW7 act: 0; MITF primary: -6; TEAD-YAP block: 35*; GPR151 ag: 2

Results for O=C1OC(c2ccc(Cl)cc2)=C/C1=C\c1ccco1 ?
FBW7 act: 0; MITF primary: 53*; TEAD-YAP block: -9; GPR151 ag: 0

How did CCCNc1nc(Nc2ncccn2)nc2c1ncn2-c1ccsc1 do in these assays?
FBW7 act: 0; MITF primary: -3; TEAD-YAP block: 19; GPR151 ag: 2

How did C=CCNC(=O)c1ccccc1NC(=O)CN(c1cc(OC)ccc1OC)S(C)(=O)=O do in these assays?
FBW7 act: 0; MITF primary: -3; TEAD-YAP block: 5; GPR151 ag: 0

How did CSc1nc(Nc2ccnc(Nc3ccc(N4CCOCC4)cc3)c2)c(C(N)=O)s1 do in these assays?
FBW7 act: -1; MITF primary: 8; TEAD-YAP block: 41*; GPR151 ag: 0

What do the screens show for `O=S(=O)(c1ccc2c(c1)N=Cc1c(nc3sccn13)O2)N1CCOCC1`?
FBW7 act: 0; MITF primary: 6; TEAD-YAP block: -9; GPR151 ag: 0

Results for COc1cc(CNCCO)c(Br)cc1OCC(N)=O ?
FBW7 act: 0; MITF primary: 1; TEAD-YAP block: 6; GPR151 ag: 0

What do the screens show for `O=S(=O)(Cc1ccccc1)Nc1ccc(OCc2ccccc2)cc1`?
FBW7 act: 0; MITF primary: -16; TEAD-YAP block: 1; GPR151 ag: -1

What do the screens show for `CCCNc1cc(-c2cccs2)ncn1`?
FBW7 act: 0; MITF primary: 6; TEAD-YAP block: -23; GPR151 ag: -2

What do the screens show for `Cc1ccc(S(=O)(=O)N2CCN(c3ccc(C(N)=O)cc3[N+](=O)[O-])CC2)cc1`?
FBW7 act: 0; MITF primary: -1; TEAD-YAP block: 37*; GPR151 ag: 4

How did CC1CN(C(=O)c2cccs2)CC(C)O1 (stereo unspecified) do in these assays?
FBW7 act: 0; MITF primary: 2; TEAD-YAP block: 9; GPR151 ag: -1

Results for CNC(=O)c1ccccc1Nc1cc(NC(=O)Cc2ccc(N)cc2)ncc1C(F)(F)F ?
FBW7 act: 1; MITF primary: -17; TEAD-YAP block: 79*; GPR151 ag: -1

How did Cc1cc2cc(CN(CCO)S(=O)(=O)c3ccccc3)c(=O)[nH]c2cc1C do in these assays?
FBW7 act: 0; MITF primary: 15; TEAD-YAP block: -2; GPR151 ag: 0

How did COc1ccc(C(=O)/C=C/Nc2ccc(F)cc2F)cc1 do in these assays?
FBW7 act: 1; MITF primary: 17; TEAD-YAP block: -33; GPR151 ag: -1

Results for COC(=O)C(O)(c1sc(-c2ccccc2)cc1C)C(F)(F)F (stereo unspecified) ?
FBW7 act: 0; MITF primary: 2; TEAD-YAP block: -6; GPR151 ag: 1

Results for Cn1cccc1/C=C1\CCc2ccccc2C1=O ?
FBW7 act: 0; MITF primary: 7; TEAD-YAP block: 64*; GPR151 ag: -8

How did O=c1/c(=C/c2ccc(O)c(Cl)c2)sc2nc3ccccc3n12 do in these assays?
FBW7 act: 0; MITF primary: -12; TEAD-YAP block: 53*; GPR151 ag: -1

Results for O=C1CCCN1CCn1cnc2c(NCc3cccnc3)nc(N3CCN(Cc4ccc5c(c4)OCO5)CC3)nc21 ?
FBW7 act: 0; MITF primary: 10; TEAD-YAP block: -11; GPR151 ag: 0

Results for COc1cc2nc(Nc3cc(OC)c(OC)c(OC)c3)nc(Nc3ccc4c(c3)OCO4)c2cc1OC ?
FBW7 act: 0; MITF primary: 9; TEAD-YAP block: 16; GPR151 ag: -2

How did CCCNC1=C(N2CCCCC2)C(=O)c2ccccc2C1=O do in these assays?
FBW7 act: 1; MITF primary: 23; TEAD-YAP block: 93*; GPR151 ag: -1

Results for CC1=CC2=NC(=O)/C(=C\c3ccc(OCCCOc4ccc(C)cc4)cc3)C(=N)N2O1 ?
FBW7 act: 0; MITF primary: 4; TEAD-YAP block: -13; GPR151 ag: -2

What do the screens show for `COC(=O)c1ccc2c(c1)C(=O)/C(=C/c1cccc(O)c1)O2`?
FBW7 act: 0; MITF primary: 13; TEAD-YAP block: 42*; GPR151 ag: -2

How did O=C(Nc1ccccc1Cl)c1cc(S(=O)(=O)N2CCCCC2)cs1 do in these assays?
FBW7 act: 0; MITF primary: -7; TEAD-YAP block: 2; GPR151 ag: 1

Results for Nc1ccc2c(c1)OC1(CCCC1)O2 ?
FBW7 act: -1; MITF primary: 11; TEAD-YAP block: 94*; GPR151 ag: -1

What do the screens show for `CCCCC(=O)Nc1ccccc1-c1nnn(CC(=O)Nc2ccc3c(c2)OCCO3)n1`?
FBW7 act: 2.3*; MITF primary: 13; TEAD-YAP block: 12; GPR151 ag: -1

What do the screens show for `COCCNC(=O)c1ccc2c(c1)N=C(C)c1c(C)ccc(C)c1S2`?
FBW7 act: 0; MITF primary: 6; TEAD-YAP block: 74*; GPR151 ag: 0

Results for CCOC(=O)c1[nH]c(C)c(C(=O)Nc2cc(C)ccc2OC)c1C ?
FBW7 act: 0; MITF primary: 2; TEAD-YAP block: 57*; GPR151 ag: 2

What do the screens show for `COCCn1c(C)cc(C(=O)CSc2nnc(C)s2)c1C`?
FBW7 act: 0; MITF primary: -2; TEAD-YAP block: 70*; GPR151 ag: -6

How did N/C(=N\N=C\c1cccc([N+](=O)[O-])c1)c1ccccn1 do in these assays?
FBW7 act: 0; MITF primary: -2; TEAD-YAP block: 43*; GPR151 ag: -4

Results for Brc1ccc2ncnc(NCc3ccccc3)c2c1 ?
FBW7 act: 0; MITF primary: -5; TEAD-YAP block: 60*; GPR151 ag: 0
